GPT2 inh – blocks human glutamate pyruvate transaminase 2; actives 0.25% (n = 100,000); Recombinant GPT2, coupled pyruvate oxidase/HRP Amplex Red fluorescence; Potency, µM (highest dose often 57.7 µM), without a hit: top-dose activity change, negative = inhibition, hits mostly inhibitors; Q8TD30; further: nearly all actives have a fitted effect of over 60% in size
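Recombinant GPT2 (10ng/uL) with 250uM a-KG and 2mM L-alanine, 30 min at room temperature, in HEPES pH 7.5 buffer. Pyruvate detected by pyruvate oxidase/HRP/Amplex Red fluorescence after 30 min in the dark; AOA (50uM) as positive control.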
HEK293 tox – cytotoxic compounds in HEK 293 cells; HEK 293 viability, ATP luminescence (CellTiter-Glo), 48-72 h; actives 6.6% (n = 94,000); Potency, µM (series often up to 115 µM), inactives show at the top dose activity change, negative = cytotoxicity, most hits filed as inhibitors; further: nearly all actives have a fitted effect of over 60% in size
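HEK 293 seeded at 250 cells/well receive compound via pintool. After 48 or 72 hr at 37 degree Celsius, 5% CO2 and 95% humidity, CellTiter-Glo is dispensed and luminescence read following 10 min at room temperature.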
NPR1 antag – blocks ANP-stimulated signaling of human Npr1 receptor; HEK293 hNpr1 GloSensor cGMP, ANP-stimulated luminescence; P16066; actives 1.6% (n = 76,000); Potency, µM (doses to about 46.3 µM), for the others: at the highest dose activity change, negative = inhibition, actives largely listed as inhibitors; calls by dose curve; further: nearly all actives have a fitted effect of over 60% in size
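Compound pre-incubated 30 min at room temperature on GloSensor-loaded HEK293 cells stably carrying hNpr1 and the pGS-40F cGMP biosensor. Stimulation uses hNppA at 0.1 nM final; luminescence is taken at baseline and 20 min post-agonist.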
FLuc inh – Photinus pyralis luciferase inhibition; P08659; purified P. pyralis luciferase, luminescence, biochemical; Potency, µM (series often up to 115 µM), actives largely listed as inhibitors; actives 2.5% (n = 76,000); AID 1347043; further: nearly all actives have a fitted effect of over 65% in size
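Purified 10nM P. pyralis luciferase with 10uM D-luciferin and 10uM ATP in 50mM Tris acetate pH 7.5, 10mM Mg acetate, 0.01% Tween-20, 0.05% BSA. qHTS titration; luminescence read by CCD imager.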
NIH3T3 tox – kills NIH 3T3 cells; NIH 3T3 viability, CellTiter-Glo ATP luminescence, 48-72 h; Potency, µM (series often up to 96.7 µM), inactives show at the highest dose activity change, negative = cytotoxicity, hits mostly inhibitors; actives 4.3% (n = 94,000); further: nearly all actives have a fitted effect of over 55% in size
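Mouse fibroblast NIH 3T3 cells, 400 per well, received compound via pintool and were incubated for 48 or 72 hr prior to CellTiter-Glo ATP luminescence measurement.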
* hit, by the source's call; i = inactive; ? = inconclusive; / = no result given; [ ] = another dose, or the depositor's remark. An excerpt weighted towards active compounds, which were near 10% of everything screened. Unless noted, the call rests on the fitted dose curve; in most records, active means well fitted curve in the direction sought with a large enough effect; inconclusive means small, poorly fitted or top-dose-only effect, or another doubt; inactive means no such curve, though single readings can be large; an effect the other way counts as inactive or inconclusive. On the % scale 0 is the no-effect control and ±100 the full control effect; potency means the concentration at half of the fitted maximal effect.

SMILES	GPT2 inh	HEK293 tox	NPR1 antag	FLuc inh	NIH3T3 tox
COCC(=O)N1CCC(O)(c2csc(CN3CCC[C@@H]3COC)n2)CC1	-1%[88.5 µM]	-1%[172 µM]	3%[70.6 µM]	i	i
O=C(c1ccccc1)N1CCN(C(=O)c2nnn3c2COC(c2ccccc2)C3)CC1 (centres undefined)	i	-30%	-3%	i	-24%
CCCN1CCCC12Cc1ccccc1CN(C(C)=O)C2 (centres undefined)	1%[88.5 µM]	?	/	/	?
COC(=O)c1ccc(CN2C(=O)[C@@H]3C[C@@H](O)CN3C3(CN(Cc4ccc(OC)c5ccccc45)C3)C2=O)cc1	-11%	?	-9%	i	79µM*
Cc1cc(C)nc(N2CCC(COc3ccc4c(cnn4CCC(=O)O)c3)CC2)n1	-24%[88.5 µM]	?	5%[70.6 µM]	i	-26%[138 µM]
O=C(Nc1cccc(Cl)c1)C1=NO[C@@H]2CN(Cc3cccnc3)C[C@H]12	-3%[88.5 µM]	?	?	i	?
O=C(c1cc2n(n1)CC(c1ccc3c(c1)OCO3)OC2)N1CCCCC1 (centres undefined)	i	35µM*	-7%	i	40µM*
COc1ccc(F)cc1-c1cccc(C(=O)NCCNC(=O)c2cccnc2)c1	/	?	/	/	35µM*
O=C(c1ccc(F)cc1)N1CCCC2(CN[S+](=O)([O-])c3cccnc3N2)C1 (centres undefined)	/	?	/	/	i
Cc1ccc(NC(=O)N2C[C@@H](F)C[C@H]2C(=O)N2CCc3ccccc3C2)cc1F	3%	40µM*	-1%	i	35µM*
COc1ccc(C(=O)N2CCC(c3n[nH]c(=O)n3-c3ccc(C)cc3)CC2)cc1OC	-13%	33%	0%	i	?
Cc1ccccc1CN1Cc2nc(-c3ccc4c(c3)OCO4)ccc2OCC1=O	-3%[88.5 µM]	35µM*	-21%[70.6 µM]	i	?
COC1CCCN(C(=O)c2cc(-c3ccc(F)cc3)cc3ncn(C)c23)C1 (centres undefined)	-14%[88.5 µM]	?	1%[70.6 µM]	25µM*	-26%[138 µM]
Cc1ncsc1C(=O)N1CCC2(CC1)OC(=O)N(Cc1ccccc1)C2(C)c1cccnc1 (centres undefined)	i	i	4%	i	22µM*
Cc1noc2c(NCc3cnccn3)cc(-c3ccccc3)nc12	i	-24%[172 µM]	8%[70.6 µM]	i	?
O=c1cc(-c2cccnc2)oc2c(NCCc3ccccn3)nccc12	1%[88.5 µM]	?	1%[70.6 µM]	?	35µM*
CCCN(CC1CC1)C(=O)c1ccc2c(c1)C(O)CCCCCN2CCOC (centres undefined)	0%	79µM*	-10%	i	?
COC(=O)C1=C(C)N=C2SC=C(CC(=O)NCc3ccc(F)cc3)N2C1c1cccc(OC)c1 (centres undefined)	i	40µM*	-8%	i	?
O=C(c1ccc2cc[nH]c2c1)N1CCCC(Cc2noc(-c3ccccc3)n2)C1 (centres undefined)	i	?	1%	i	20µM*
Cc1ccccc1N1CCN(C(=O)c2cc3c(s2)CCN(C(=O)c2ccccc2)C3)CC1	0%	-7%	-2%	i	i
COc1ccccc1NC(=O)Nc1cccc(-c2ccc(N3CCCCC3)nn2)c1	-6%	?	?	0.71µM*	?
COc1cc2c(cc1OC)C(C[C@H]1CN(C(=O)c3ccc(N(C)C)cc3)CC[C@H]1CC(=O)O)=NCC2	4%	3%	-2%	i	i
OC(c1ccc(-c2ccc(CN3CCN(Cc4ccncc4)CC3)cc2)c(F)c1)(C(F)(F)F)C(F)(F)F	i	/	/	/	/
COc1ccc(Nc2cnc3ccc(-c4ccccc4)nn23)cc1OC	?	63µM*	-13%[70.6 µM]	i	?
O=C(c1cc(=O)[nH]c2cc(F)ccc12)N1CCCC(CCc2ccc(F)cc2)C1 (centres undefined)	i[11.5 µM]	?	?	i	?
SMILES	GPT2 inh	HEK293 tox	NPR1 antag	FLuc inh	NIH3T3 tox
COc1ccc(-n2ccnc2CN2CCCC(O)(CO)C2)cc1 (centres undefined)	i	0%	0%	i	-12%
Clc1ccccc1C1Cn2cnc(-c3nc(-c4ccccn4)no3)c2CO1 (centres undefined)	-1%	?	-14%	25µM*	?
COc1cccc(C(=O)N2CCC3(CC2)CC(c2cccc(C(F)(F)F)c2)=NO3)c1	/	45µM*	/	/	?
CN1CCCN(S(=O)(=O)c2cccc(Br)c2)c2ccccc21	-16%	40µM*	-23%	i	?
C#CCNC(=O)C1CCN(c2nccc(Nc3ccc(C)cc3)n2)CC1	i	50µM*	/	/	?
COc1ccc(Cn2c3c(c(=O)n2Cc2ccccc2)CCN(C(C)=O)C3)cc1	-3%[88.5 µM]	i	-1%[70.6 µM]	i	?
Cc1ccccc1CC(=O)N1CCC(Cc2nc(-c3cnccn3)no2)CC1	-3%	6%	0%	i	-5%
CN1CCc2c([nH]c3ccccc23)C12CCN(C(=O)c1cc(CN3CCOCC3)on1)CC2	-1%	?	-2%	i	-18%
COc1ccccc1-c1cccc(CN2CCC(NC(=O)Nc3ccccc3F)CC2)c1	i	25µM*	/	/	18µM*
COc1cccc(NC(=O)N2CCC(c3cc(-c4cccc(C)c4)n[nH]3)CC2)c1	-13%	?	-24%	i	40µM*
Cc1ccc(Nc2ccnc(N3CCCC(C(=O)NCC4CCCCCC4)C3)n2)cc1 (centres undefined)	-1%	28µM*	/	/	?
Cc1noc(C)c1-c1cc2cc(CN(C)C)oc2c(Nc2cccc([S+](C)(=O)[O-])c2)n1	-11%[88.5 µM]	50µM*	3%[70.6 µM]	i	45µM*
C=CCN1C[C@@H]2CN(C(=O)c3cccc(Cl)c3C)C[C@]2(C(=O)O)C1	i	-6%	0%	i	i
Cc1cccc(CC(=O)N2CCC[C@H](n3c(=O)n(Cc4ccccc4)c4cccnc43)C2)c1	i	40µM*	?	i	?
O=[S+]1([O-])NCC2(CCCN(Cc3cccc(C(F)(F)F)c3)C2)Oc2ncccc21 (centres undefined)	1%	?	/	/	-28%
Fc1ccccc1CN1CCOC[C@H]1c1ncc(-c2ccc(Cl)s2)[nH]1	i	?	?	i	89µM*
CC(C(=O)N1CCCC1)N1C(=O)COc2ccc(C(=O)COc3ccc(Cl)cc3)cc21 (centres undefined)	-2%	?	?	i	?
CNC(=O)c1cc(C2CC2)nc2c1c(C1CCN(C(=O)c3cccc(OC)c3)C1)nn2C (centres undefined)	/	79µM*	/	/	?
Cc1nn(-c2ccccc2)c(C)c1[C@@H]1C=C[C@@H](NC(=O)CCCC(=O)O)C1	i	i	6%[70.6 µM]	i	i
CCOCCCNC(=O)N1CCOc2ccc(CN3CCc4ccccc4C3)cc2C1	-4%	?	3%	i	-25%
O=C(NCc1ccccc1)c1cc2c(s1)CCN(C(=O)c1ccccc1)C2	-11%	?	-1%	i	?

Source: PubChem
